Source: PubChem (National Center for Advancing Translational Sciences (NCATS))
A selection: hits, their analogues and other compounds. The true share with any hit is near 3%.
SARS PLpro yeast – qHTS of Yeast-based Assay for SARS-CoV PLP. S. cerevisiae expressing SARS-CoV PLpro, growth rescue. Potency, µM (series often up to 32.9 µM), without a hit: top-dose activity, positive = growth rescue, hits mostly activators. hit rate 0.19% among 330,000; calls by dose curve; further: 0% is about no effect; nearly all actives have a fitted effect of over 55% in size
Sm TGR inh – qHTS Assay for the Inhibitors of Schistosoma Mansoni Peroxiredoxins | AID 485364, 2010 | Potency, µM (doses to about 114 µM), without a hit: at the top dose activity change, negative = inhibition, hits mostly inhibitors | Schistosoma mansoni thioredoxin glutathione reductase (TGR), Q962Y6 | purified TGR, DTNB reduction, TNB absorbance 405 nm | hit rate 3% among 360,000; active means well fitted inhibition curve with a large enough effect; inconclusive means small, poorly fitted or top-dose-only effect; inactive means no such curve, though single readings can be large or run the other way; further: on the % scale 0 is the no-effect control and ±100 the full control effect; nearly all actives have a fitted effect of over 60% in size
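TGR 20 nM + NADPH 100 uM (dispensed conc.), cpd preinc 15 min RT; start with NADPH (500 uM addition) then DTNB (15 mM addition). Kinetic TNB absorbance, 405 nm filter. Four-parameter Hill fit across titration.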
* marks the source's active call; other numbers are inactive results; u = inconclusive; x = not tested or not shown. Potency means the concentration at half of the fitted maximal effect.

SMILES | SARS PLpro yeast | Sm TGR inh
O=C(Nc1cc(N2CCOCC2)ncn1)NC1(C(F)(F)F)Oc2ccccc2O1 | 7% | 13µM*
CCOC(=O)N1CCC2(CC1)C(C#N)=C(N)Oc1c2sc2nc(C)cc(C)c12 | 1% | -14%
O=C(NCc1ccccn1)c1nn(-c2ccccc2F)nc1CO | x | 0%
Cc1cccc(NC(=O)Cn2nc(-c3ccco3)ccc2=O)c1C | 5% | 32µM*
COc1cc([N+](=O)[O-])ccc1N1C(=O)CC(Sc2nccc(C)n2)C1=O (centres undefined) | 1% | u
Cc1cc(SCC(=O)c2ccc3c(c2)OCO3)nc2ccccc12 | -5% | 1%
COc1ccc(C(=O)NCCNc2ccccc2[N+](=O)[O-])cc1 | 1% | x
CCOC(=O)C1=C(CN2CCN(c3ccc(OC)cc3)CC2)NC(=O)NC1c1ccc(OC)cc1 (centres undefined) | x | -21%
CCOC(=O)C1CCN(Cc2cc(C(C)(C)C)c(O)c(C(C)(C)C)c2)CC1 | 0% | 11µM*
COCCNC(=S)N/N=C/c1c2ccccc2cc2ccccc12 | -1% | -1%
N#C/C(=C\c1ccc(O)c(O)c1)C(=O)c1ccc(O)c(O)c1 | x | -24%
COc1ccc(-c2nc(C(=O)Nc3cccc(C(C)=O)c3)nn2-c2ccccc2Cl)cc1 | x | -22%
CC(=O)c1c2c3c(c(Br)ccc3n(C)c1=O)C(=O)c1ccccc1-2 | -1% | -32%
O=C(Nc1ccc(N2CCCCCC2)cc1)c1cccc(S(=O)(=O)N2CCOCC2)c1 | 5% | -33%
O=C1CCCC2=C1C(Cc1ccccc1)C1=C(CCCC1=O)O2 | -8% | 10µM*
CC(C)(C)[C@H](NC(=O)c1ccc(N)c(Cl)c1)C(=O)N1CCC[C@H]1C(=O)N[C@H](C#N)Cc1nn[nH]n1 | 1% | u
C/C=C\C=C/C(=O)Nc1cccc(C2=NOC3(C2)C[C@H](C(N)=O)N(C(=O)Cc2ccc([N+](=O)[O-])cc2)C3)c1 (some centres undefined) | 1% | 1.1µM*
Cc1ccc(C(=O)NNC(=O)c2cccc(S(=O)(=O)N3CCOCC3)c2)cc1 | -1% | x
O=C(NCc1ccccc1)C1CCN(S(=O)(=O)Cc2ccccc2)CC1 | x | -13%
O=C(C1=C[C@@H](c2csc3ccccc23)C[C@@H](OCc2ccc(CO)cc2)O1)N1CCN(Cc2ccccc2)CC1 | -3% | 35µM*
O=C(CSc1nnc2ccc(-c3ccco3)nn12)Nc1ccccc1F | x | 11µM*
COC(=O)c1ccc(CSc2nc(C)nc3sc(C)c(C)c23)o1 | 5% | 100µM*
Cc1nc2nc(NC(=O)c3ccccc3F)[nH]n2c(=O)c1Cl | x | 6%
O=C(NCC(c1cccnc1)N1CCc2ccccc21)c1cccc(F)c1 (centres undefined) | x | 1%
O=C(COc1ccc(Cl)cc1)NCc1ccc(F)cc1 | -7% | 13%
SMILES | SARS PLpro yeast | Sm TGR inh
O=C(Cc1ccccc1)OCc1ccccc1 | -3% | -1%
S=C(Nc1ccc(Oc2ccccc2)cc1)Nc1cccnc1 | 1% | u
O=C(COc1ccccc1)NCCSCc1ccco1 | -15% | 25µM*
Cc1ccc(-c2csc(=Nc3ccc(F)cc3)n2Cc2ccc3c(c2)OCO3)cc1C | x | -11%
O=C(NC1CCCCCC1)c1ccc(Br)o1 | 0% | 1%
COc1ccc(OC)c(Nc2nc(N)nc(CCl)n2)c1 | -5% | 32µM*
Cc1cccc2cccnc12 | 1% | -5%
CCCCC(=O)N/N=C/c1c(O)n(Cc2ccco2)c(=O)[nH]c1=O | 0% | u
Cc1cc(Cl)ccc1-n1c(CCC(=O)O)ccc1-c1cccs1 | x | 28µM*
O=C(NCc1ccco1)c1ccccc1NS(=O)(=O)c1cccs1 | -14% | u
COc1cc(-c2noc(CCCC(=O)NCc3ccco3)n2)cc(OC)c1OC | -11% | 45µM*
O=C1NN(c2ccccc2)C(=O)/C1=C/c1ccc(Sc2ccc(Cl)cc2)o1 | -1% | u
Cc1ccc(C)c(NC(=S)NNC(=O)c2csc(C(C)C)c2)c1 | 10µM* | -2%
CC(=O)CSc1nc2c(c(=O)[nH]c(=O)n2C)n1Cc1cccc(Br)c1 | 2% | 56µM*
COc1cc(OC)cc(C(=O)Nc2ccc(-c3nc4cc(C(C)C)ccc4o3)cc2)c1 | x | 6%
Cc1csc(NC(=O)Cc2ccc(Br)cc2)n1 | -10% | 23%
CCCc1nc(SCc2cccnc2)c2c(=O)n(C)c(=O)n(C)c2n1 | -4% | 2%
COc1ccc(N2CCN(C(=O)c3ccc(C)c(NC(=O)c4nsc5ccccc45)c3)CC2)cc1 | x | -1%
